The values that follow come from PubChem BioAssay AID651871 (Sanford-Burnham Center for Chemical Genomics, 2012).

SMILES strings stand for the structures. Several values for one entry are separate records, joined by “and”; a condition that tells them apart may be missing. Equal values may be shown once.

The subject of the assay is H9c2. Briefly: cardiomyocyte survival under oxidative or metabolic stress – cell-based, panel, H9c2 and HL-1, ATP luminescence, set 2, SAR follow-up (AID 651871).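 Note: cells exposed to stressor for 2 h before ATP readout; reference of the scale not given here.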 To be noted: H9c2/HL-1 cardiomyocytes, 2-deoxyglucose stress, with 2-deoxyglucose; run 10, at 79 µM (top of the series) unless noted.
Regarding `COc1ccc2c(c1OC)C(=O)N1c3ccccc3C(=O)N(Cc3cccc(Cl)c3Cl)C21` (stereo not drawn), the activity (protection/inhibition) is 76% and 73.8% and -3.2%.

For `CCOC(=O)c1cccc(NC(=O)CNC(=O)c2cc(-c3cc(OC)c(OC)c(OC)c3)nc3ccccc23)c1`, the activity (protection/inhibition) is 82.3% [run 10, at 39.5 µM].

As to `COc1ccc2nc(-c3cc(OC)c(OC)c(OC)c3)cc(C(=O)NCC(=O)Nc3ccc(C(C)=O)cc3)c2c1`, the activity (protection/inhibition) turned out to be 78.3%.
